{"source": "PubChem BioAssay (NCI)", "note": "About 83,000 compounds went through this panel and 20% of them were active in at least one assay; those are over-represented in the sample as a whole.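 Method: cells in 96-well plates; compound added at one concentration; 48 h incubation; percent growth measured; values under 10 scored active.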 A number with no mark means an inactive call. Calls of active or inactive are those of the source.", "data": [{"system": "MDA-MB-468 breast", "assay": "NCI-60 one-dose screen, 48 h (100 = growth as untreated, 0 = no growth, -100 = all killed)", "conditions": "100 µM", "values": [{"smiles": "COc1ccc(Cl)cc1C(=O)NCCc1ccc(S(=O)(=O)NC(=O)NC2CCCCC2)cc1", "growth": "63.2%"}, {"smiles": "O=C(Nc1c(Cl)cccc1Cl)Oc1cccc2cccnc12", "growth": "-0.346% (active)"}, {"smiles": "CN(C)C(=O)c1ccc(SC(=S)NCc2ccccc2)cc1", "growth": "-27.4% (active)"}, {"smiles": "CC(=O)/C=C/c1ccc(N(CCO)Cc2ccc(C(C)(C)C)cc2)cc1", "growth": "-71% (active)"}, {"smiles": "CC#C[C@]1(O)CC[C@H]2[C@@H]3CCC4=CC(=O)CCC4=C3[C@@H](c3ccc4c(c3)OCO4)C[C@@]21C", "growth": "-15.2% (active)"}, {"smiles": "O=c1ccn(C2CC(O)C(COC(c3ccccc3)(c3ccccc3)c3ccccc3)O2)c(=O)[nH]1", "note": "(stereo not given)", "growth": "41.5%"}, {"smiles": "CCN(Cc1ccccc1)c1ccc(/C=C2\\COc3ccccc3C2=O)cc1", "growth": "7.2% (active)"}, {"smiles": "COc1ccc(C(=O)/C=C/c2ccc(OCc3ccc(Cl)cc3)cc2)cc1OC", "growth": "27.8%"}, {"smiles": "CS/C(=C\\c1ccc(C(=O)c2ccc(C)cc2)n1C)S(C)=O", "note": "(stereo not given)", "growth": "30.8%"}, {"smiles": "COc1ccc(C(=O)/C=C/c2ccc(OCc3cccc(C(F)(F)F)c3)c(OC)c2)cc1OC", "growth": "-2.26% (active)"}, {"smiles": "COc1ccc(-c2cscc2N)cc1", "growth": "38.7%"}, {"smiles": "O=C(/C=C/c1cccc(Oc2ccc(Cl)cc2)c1)c1ccccc1", "growth": "-36.3% (active)"}, {"smiles": "CCc1ccccc1-n1c(N)c(C#N)c(-c2ccc(OC)c(OC)c2)c(C#N)c1=O", "growth": "47.4%"}, {"smiles": "O=C(O)c1c(Cl)c(Cl)c(Cl)c(Cl)c1-c1c2cc(I)c(=O)c(I)c-2oc2c(I)c(O)c(I)cc12", "growth": "-39.6% (active)"}, {"smiles": "O=C(Nc1cccc(Br)c1)Oc1cccc2cccnc12", "growth": "-8.71% (active)"}, {"smiles": "Cc1[nH]c(-c2nc3ccccc3[nH]2)c(C)c1C(=O)NC(C)C1CCCCC1", "note": "(stereo not given)", "growth": "-87.1% (active)"}, {"smiles": "CC(=O)/C=C/c1ccc(N(C)Cc2ccc(C(C)(C)C)cc2)cc1", "growth": "-71.8% (active)"}, {"smiles": "O=c1ccn2c(n1)OC1CC2OC1COC(c1ccccc1)(c1ccccc1)c1ccccc1", "note": "(stereo not given)", "growth": "56.9%"}, {"smiles": "O=C(O)c1sccc1O", "growth": "10.8%"}, {"smiles": "CC(=O)/C=C/c1ccc(OCc2ccc(C(C)(C)C)cc2)cc1", "growth": "-0.894% (active)"}]}]}
